Screening data deposited in PubChem by National Center for Advancing Translational Sciences (NCATS).
JMJD2A Tudor inh: JMJD2A Tudor domain (human) inhibition | O75164 | AlphaScreen JMJD2A-Tudor / H3K4me3 peptide binding | Potency, µM (top dose mostly 114 µM), for the others: at the top dose activity change, negative = inhibition, most hits filed as inhibitors | 4.4% of 390,000 active | AID 504339; further: potency means the concentration at half of the fitted maximal effect; on the % scale 0 is the no-effect control and ±100 the full control effect; nearly all actives have a fitted effect of over 50% in size
PI5P4K alpha inh: inhibitors of human PI5P4K alpha. 1.2% of 330,000 active. max response, %. PI5P4Kalpha enzyme, ADP-Glo luminescence, 60 min; hits give low values. P48426; active means max response of -50% or lower; inconclusive means between -30% and -50%; inactive means -30% or higher; further: value at the top dose of about 77 µM; on the % scale 0 is the no-effect control and ±100 the full control effect
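ADP-Glo luminescence end-point read after a 60 min room-temperature kinase reaction of PI5P4Kalpha plus substrate, initiated with ATP at 5 microM final. Buffer: 0.038 M HEPES pH 7.4, EGTA, 0.1% CHAPS, 5% DMSO.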
L3MBTL1 block: L3MBTL1 (human) inhibition; AlphaScreen L3MBTL1–H3K9me1 peptide binding; 0.66% of 230,000 active; Q9Y468; AID 485360; Potency, µM (series often up to 57.1 µM), for the others: top-dose activity, negative = inhibition, most hits filed as inhibitors; further: potency means the concentration at half of the fitted maximal effect; on the % scale 0 is the no-effect control and ±100 the full control effect; nearly all actives have a fitted effect of over 60% in size
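Displacement of a biotinylated histone H3(1-15) peptide monomethylated at Lys9 (75 nM) from L3MBTL1 (50 nM) was measured by AlphaScreen after a 30 min room-temperature compound incubation; cefsulodin titration served as intraplate control.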
HP1b binding inh: HP1-beta chromodomain-methylated histone interaction inhibition; P83916; 0.56% of 390,000 active; Potency, µM (series often up to 114 µM), for inactives: at the highest dose activity change, negative = inhibition, usual class: inhibitors; AlphaScreen HP1-beta / biotin-H3K9me3 peptide binding; AID 540317; further: potency means the concentration at half of the fitted maximal effect; nearly all actives have a fitted effect of over 70% in size
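HP1-beta protein (50 nM final) preincubated 30 min at room temperature with biotinylated H3(1-18)K9me3 peptide (50 nM) in PBS pH 7.4, 0.01% Tween-20, then compound added for 30 min. AlphaScreen streptavidin donor/nickel chelate acceptor beads (10 ug/mL final), 30 min dark, luminescence read.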
BAZ2B block: BAZ2B (human) inhibition; Q9UIF8; AlphaScreen BAZ2B-H3K14Ac peptide displacement; Potency, µM (highest dose often 114 µM), inactives show top-dose activity change, negative = inhibition, usual class: inhibitors; 4.4% of 360,000 active; further: potency means the concentration at half of the fitted maximal effect; on the % scale 0 is the no-effect control and ±100 the full control effect; nearly all actives have a fitted effect of over 60% in size
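AlphaScreen displacement of biotin-H3(5-23)K14Ac peptide (50 nM final) from BAZ2B (50 nM final) in PBS pH 7.4, 0.01% Tween-20; complex preformed 30 min RT, then compounds (top 110 uM) 30 min RT, beads 20 min dark.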
G9a block: G9a (human) methyltransferase inhibition | Potency, µM (highest dose often 102 µM), inactives show at the top dose activity, negative = inhibition, most hits filed as inhibitors | G9a H3K9 monomethylation, AlphaScreen, 2 h | 8.8% of 350,000 active | AID 504332 | Q96KQ7; further: potency means the concentration at half of the fitted maximal effect; on the % scale 0 is the no-effect control and ±100 the full control effect; nearly all actives have a fitted effect of over 75% in size
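Compounds were preincubated with 20 nM G9a for 15 min, after which biotinylated H3K9 peptide (500 nM) and SAM (20 uM) started a 2 h room-temperature reaction. Monomethylated product was quantified by antibody-based AlphaScreen chemiluminescence.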
An asterisk follows results filed as active; ? = inconclusive; · = not tested or not shown; [ ] = remark or other dose. Most compounds without a hit are left out; they make up all but 11% or so of the library. Unless noted, the call rests on the fitted dose curve; in most records, active means well fitted inhibition curve with a large enough effect; inconclusive means small, poorly fitted or top-dose-only effect; inactive means no such curve, though single readings can be large or run the other way.

SMILES	JMJD2A Tudor inh	PI5P4K alpha inh	L3MBTL1 block	HP1b binding inh	BAZ2B block	G9a block
COc1ccc(-c2c(C#N)c(N)nc3sc(C(=O)c4ccccc4)c(N)c23)cc1	15.5%	-24.8	13.4%	85.9%	23.5%	50.1µM*
Cn1c(=O)[nH]c(=O)c2c1nc(SCCO)n2CCCc1ccccc1	-16.5%	-6.6	-5.1%	33.7%	4.2%	?
CCOC(=O)c1cccc(NC(=O)CCn2cccc2)c1	-34.1%	1.4	-6.4%	-4.1%	?	39.8µM*
CC(C)Cn1c(-c2ccco2)csc1=Nc1cccnc1	-31.5%	-26.7	-13.7%	-9.4%	31.6µM*	44.7µM*
O=C(CC1NCCNC1=O)Nc1cccc(F)c1 (stereo not given)	-1.9%	·	·	57.1%	-5.9%	10.2%[59 µM]
O=C(NC(Cc1ccccc1)C(=O)O)/C(=C/c1ccc([N+](=O)[O-])cc1)NC(=O)c1ccc(Br)o1 (stereo not given)	2.1%	4.8	·	35.7%	-29.3%	-20.9%
O=c1c2ccccc2nc(N2CCN(c3cccc(Cl)c3)CC2)n1-c1ccccc1	-15.0%	·	·	36.6%	·	0.3%[59 µM]
CN1CCN(c2ncc3nc(CCc4ccccc4)c(=O)n(Cc4ccc(F)cc4)c3n2)CC1	·	·	·	·	·	-9.4%[12.7 µM]
O=C(CN1CCN(c2ccccc2)CC1)c1c[nH]c2ccccc12	-14.9%	-2.9	·	14.0%	-4.4%	5.0%[2.33 µM]
O=C(NNC(=S)Nc1ccccc1)c1cc(-c2cccnc2)nc2ccccc12	-23.4%	-8.7	·	-6.0%	-19.9%	15.8µM*
O=C(O)c1ccc(N=NNc2cccc([N+](=O)[O-])c2)cc1	-16.1%	-52.8*	-3.1%	-4.0%	-29.6%	44.7µM*
Cc1ccc(OCCCC(=O)Nc2cc(Cl)ccc2-n2cncn2)cc1	-2.1%	5.1	0.9%	26.2%	-3.3%	-0.9%[2.33 µM]
COc1ccc(C(=O)Nc2cc(C(F)(F)F)ccc2-n2cncn2)cc1	-5.5%	4.5	·	22.5%	-1.2%	-2.9%
Cc1sc2ncnc(N/N=C/c3cccc(O)c3)c2c1C	?	4.0	6.5%	-13.4%	?	9.1%
COc1cccc(C2C(C#N)=C(NC(=O)CCc3ccccc3)Oc3ccc4ccccc4c32)c1 (stereo not given)	-24.0%	·	·	·	·	·
NC(Cc1ccc2nonc2c1)C(=O)O (stereo not given)	8.91µM*	-4.1	3.8%	-6.3%	79.4µM*	12.6µM*
N#CC(C#N)=C(Nc1ccccc1)c1ccccc1	-13.1%	8.2	3.2%	15.0%	-11.4%	1.7%
Cn1cccc1Cc1nnc(SCC(=O)NCc2ccccc2Cl)n1-c1ccc(F)cc1	-35.0%	0.1	-2.6%	-3.1%	?	79.4µM*
COc1ccc(-c2nc3ccc(NC(=O)COC(C)=O)cc3c(=O)n2Cc2ccccc2)cc1COc1ccc(NC(C)=O)cc1	79.4µM*	·	·	-3.1%	·	·
CCOc1ccc(N2CC(NC(=O)Cc3ccccc3)CC2=O)cc1 (stereo not given)	-2.9%	·	·	47.8%	0.5%	4.9%[59 µM]
CCCCC/C=C\C/C=C\C/C=C\C/C=C\CCCC(=O)C(F)(F)F	·	·	·	·	·	18.0%[59 µM]
Cc1ccc(S(=O)(=O)N/N=C2\C(=O)C3(C)CCC2C3(C)C)cc1 (stereo not given)	-8.3%	-6.9	1.1%	52.3%	?	14.1µM*
CCc1noc(C)c1C(=O)NNC(=O)c1cc(OC)cc(OC)c1	5.7%	0.1	-4.1%	45.1%	2.3%	-24.8%[2.33 µM]
Cc1ccc(-c2nc(CS(=O)CC(=O)N3CCN(c4cccc(Cl)c4)CC3)c(C)o2)cc1 (stereo not given)	?	·	·	-16.0%	25.1µM*	?
CSC(SC)=C(C#N)C(=O)c1ccccc1	-2.8%	-9.4	-4.3%	-19.6%	-18.0%	50.1µM*
C#C[C@]1(O)CC[C@H]2[C@H]3[C@H](CC[C@@]21C)C1=C(CC(=O)CC1)C[C@@H]3C	·	·	·	·	·	-43.1%[12.7 µM]
